Records with an inconclusive call do not appear. Where a call stands in place of a potency, no number is given. Calls of active or inactive are those of the source. Calls come from the whole dose curve; as a rule, active = well fitted inhibition curve with a large enough effect; inconclusive = small, poorly fitted or top-dose-only effect, or effect the other way; inactive = flat fitted curve, though single readings scatter.
Potency is the fitted concentration of half-maximal effect.

Chain of Ubiquitin carboxyl-terminal hydrolase 2 (Homo sapiens) (O75604 whole entry, looked up): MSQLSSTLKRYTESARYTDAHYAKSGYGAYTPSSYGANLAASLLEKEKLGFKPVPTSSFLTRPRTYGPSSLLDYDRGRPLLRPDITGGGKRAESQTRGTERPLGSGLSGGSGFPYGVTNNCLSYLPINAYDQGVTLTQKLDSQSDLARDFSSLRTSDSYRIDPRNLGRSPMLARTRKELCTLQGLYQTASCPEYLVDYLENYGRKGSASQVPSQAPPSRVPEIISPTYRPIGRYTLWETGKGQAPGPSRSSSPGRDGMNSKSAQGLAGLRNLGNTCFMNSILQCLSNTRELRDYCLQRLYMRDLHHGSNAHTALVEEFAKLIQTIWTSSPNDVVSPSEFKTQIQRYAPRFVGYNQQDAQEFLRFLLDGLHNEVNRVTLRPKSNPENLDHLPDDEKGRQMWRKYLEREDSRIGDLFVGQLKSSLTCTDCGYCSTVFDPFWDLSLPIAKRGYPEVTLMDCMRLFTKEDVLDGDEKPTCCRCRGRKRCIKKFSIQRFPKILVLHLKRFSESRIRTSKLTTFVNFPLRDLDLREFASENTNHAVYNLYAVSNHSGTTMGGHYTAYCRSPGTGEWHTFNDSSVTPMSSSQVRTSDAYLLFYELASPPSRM

The assay addresses Ubiquitin carboxyl-terminal hydrolase 2 (Homo sapiens) (UniProt O75604). As to the kind of experiment: Ub-rhodamine 110 based assay for inhibitors Ubiquitin-specific Protease USP2a. Note: nearly all actives have a fitted effect of over 50% in size. The settings on record: USP2a Ub-rhodamine110 cleavage, fluorescence; series mostly up to 38.3 µM. The source says:
NIH Molecular Libraries Probe Centers Network [MLPCN] NIH Chemical Genomics Center [NCGC] MLPCN Grant: XO1-MH079852-01 PI Name: Nicholson, Ben. Progenra Inc, Malvern, PA NCGC Assay Overview: Homeostasis of cellular proteins is maintained through a combination of synthesis and degradation. The pathway that accounts for the majority of protein degradation is the ubiquitin-proteasomal pathway. Ubiquitin (Ub) is highly conserved in all cells and the generation of a multi-Ub chain typically targets proteins for degradation by the proteasome. However, ubiquitination is highly reversible and dynamic. Deubiquitination, the reverse process, is catalyzed through the action of enzymes referred to as isopeptidases or deubiquitinating enzymes (DUBs). This group of enzymes is collectively responsible for maintaining adequate pools of free ubiquitin and regulating the ubiquitination status of cellular proteins. The class of DUBs referred to as the ubiquitin-specific proteases (USP) family functions endoproteolytically to cleave Ub chains from a wide range of protein substrates. USP2a deubiquitinates fatty acid synthase (FASN) which has recently been identified as an emerging oncology target. To identify inhibitors of USP2a a cell-free assay was employed. This assay measures cleavage of a profluorescent substrate (Ub-Rhodamine 110; Boston Biochem Cat#: U-555) by USP2a. The assay gives a fluorescent read-out at excitation/emission wavelengths of 485/531. The USP2a enzyme was provided by Progenra, Inc. licensed for sale by LifeSensors, Inc.
NCGC Assay Protocol: The assay buffer, prepared fresh at the day of the assay, contains 20mM Tris-HCl pH 8.0, 2mM CaCl2, 2mM beta-Mercaptoethanol, 0.05% CHAPS. 3uL of 10 nM (5 nM final) USP2a, was dispensed into a medium-binding black solid Kalypsys 1,536 well plate using the Kalypsys dispenser. The assay plate was then pinned with 23nL compounds in DMSO with a Kalypsys pintool in columns 5-48 (0.3% final DMSO concentration). The negative control was buffer/DMSO only in column 3. The assay plate is incubated at RT for 30min. Subsequently, 3uL of 300 nM Ub-Rhod110 (150 nM final) was dispensed into the plate using a Kalypsys dispenser. Plates were read after every minute for 7 min on a ViewLux (Perkin Elmer) plate reader using the following wavelengths: Ex 485nm /Em 531nm. Data were normalized to the AC100 inhibition (buffer alone). Concentration-response curves were fitted to the normalized data and the concentration-response curves were then classified based on curve quality (r2), response magnitude and degree of measured activity. The time zero reading was used to flag fluorescence artifacts.
As for `c1ccc(-c2nc3nc4ccccc4nc3n2Cc2ccco2)cc1`, the Potency entry was “inactive”.

In the case of `CCOc1ccc(-c2ccc(/C=C3/C(=N)N4C(C)=CSC4=NC3=O)o2)c([N+](=O)[O-])c1`, the Potency was 7.94 µM (active).

With `CCCc1nc(SCC(N)=O)[nH]c(=O)c1CC`, the Potency result is “inactive”.

As to `Cc1ccc(C2=N/C(=C\c3c(C)nn(-c4ccccc4)c3N3CCCC3)C(=O)O2)cc1`, the Potency entry is “inactive”.

With `COc1ccc(-c2noc(CSc3nnc(Cc4ccccc4)n3-c3ccc(Cl)cc3)n2)cc1`, the Potency result was “inactive”.

Consider `O=C(CCN1C(=O)/C(=C\c2ccco2)SC1=S)Nc1ccc(C(=O)O)c(O)c1`, for which the Potency is 7.94 µM (active).

For the compound `CCC(C)(C(=O)NC1CCCCC1)N(C(=O)C1CCC(=O)N1)c1ccccc1` (stereo not given), the Potency result is “inactive”.

Regarding `O=S(=O)(Nc1ccc(O)c(Sc2nc3ccccc3s2)c1)c1cccc2ccccc12`, the Potency is 10 µM (active).

Regarding `CC(C)c1ccc(C2=C(O)c3ccccc3C(=O)C2=O)cc1`, the Potency entry is “inactive”.

Take `COc1ccc(CC(=O)c2ccccc2C(=O)O)cc1`: the Potency result is “inactive”.

As to `O=c1c2c3nc4ccccc4nc3n(Cc3ccccc3)c2ncn1Cc1ccco1`, the Potency is 11.2 µM (active).

With `Cc1cc(SCC(=O)NC2CCCCC2)nc2ccccc12`, the Potency entry was “inactive”.

Take `Cn1c2ccccc2c2nnc(SC3CCOC3=O)nc21` (stereo not given): the Potency result was “inactive”.

Regarding `O=C(NCCN1C(=O)CSC1=O)C1CC(=O)N(c2ccccc2)C1` (stereo not given), the Potency result was “inactive”.

`CCN(C[C@H]1N[C@@](CC)(C(=O)OC)[C@H]2C(=O)N(Cc3ccccc3)C(=O)[C@@H]12)C(=O)Nc1ccc(C)cc1`: the Potency entry is “inactive”.

For `CSc1ncccc1C(=O)OCC(=O)N1CCOCC1`, the Potency entry is “inactive”.

Regarding `CC(C)n1nc(C(=O)Nc2ccccc2N2CCOCC2)c2ccccc2c1=O`, the Potency result is “inactive”.

Turning to `COc1ccccc1NC(=O)N1CCN(c2ccccn2)CC1`, the Potency result is “inactive”.

Consider `C#CCOCCOCCOCCNc1nc(N2CCN(C(=O)CCCCCCCCCCNC(=O)[C@@H](CCC(=O)O)n3cc(CCCCCN)nn3)CC2)nc(N2CCN(C(=O)CCCCCCCCCCNC(=O)[C@H](CCCCN)n3cc(C[C@@H](C)CC)nn3)CC2)n1`, for which the Potency entry was “inactive”.

Take `CC1(C)CC(=O)C2=C(C1)NCN(CCCN1CCOCC1)C2`: the Potency result is “inactive”.

In the case of `C[C@H](CO)N1C[C@H](C)[C@@H](CN(C)S(=O)(=O)c2cn(C)cn2)Oc2ccc(NC(=O)Cn3cnnn3)cc2C1=O`, the Potency result was “inactive”.

With `O=[N+]([O-])c1ccc(Sc2nnnn2-c2ccccc2)c(Cl)c1`, the Potency result is “inactive”.

For the compound `Cc1ccc(CSC2=Nc3ccccc3C3=NC(CC(=O)NCc4ccco4)C(=O)N23)cc1` (stereo not given), the Potency was 8.91 µM (active).

Regarding `Nc1ccc(C2=Nc3cccc4cccc(c34)N2)cc1`, the Potency is 12.6 µM (active).

For `Cc1ccc(N2CCN(C(=O)CCc3nc4ccccc4[nH]3)CC2)c(C)c1`, the Potency entry was “inactive”.

Turning to `O=C(CSc1ccc(Br)c2cccc(Cl)c12)Nc1ccc(S(=O)(=O)Nc2nccs2)cc1`, the Potency is 3.55 µM (active).

Consider `Cn1c(=O)[nH]c(=O)c2c1nc(NCc1ccccc1)n2CCCc1ccccc1`, for which the Potency result is “inactive”.

With `CCOc1ccc2nc(NC(=O)Nc3ccccc3)sc2c1`, the Potency entry is “inactive”.

Regarding `CCOc1ccc(NC(=O)c2ccc(NC(=O)COC(=O)c3ccc(NC(=O)CC#N)cc3)cc2)cc1`, the Potency is 3.98 µM (active).

On to `CC(NC(=O)COc1ccccc1-c1ccccc1)c1ccccc1` (stereo not given), for which the Potency result is “inactive”.

In the case of `CC(=O)C1=C(O)C(=O)N(c2nnn(C)n2)C1c1cccs1` (stereo not given), the Potency result was “inactive”.

In the case of `O=C(O)c1cc(N2N=C(C(F)(F)F)/C(=C/C=C/c3ccco3)C2=O)ccc1Cl`, the Potency was 7.08 µM (active).

On to `O=C(COc1ccccc1)N1CCN(C(=O)Cc2ccccc2)CC1`, for which the Potency entry is “inactive”.

Regarding `Cc1ccc(C)c(S(=O)(=O)c2c(N)n(/N=C/c3ccco3)c3nc4ccccc4nc23)c1`, the Potency entry is “inactive”.

Regarding `Cc1cccc(OCC(=O)Nc2ccc(N3CCCC3)cc2)c1C`, the Potency is 11.2 µM (active).

On to `N#CC(c1ccccc1)c1ccc(C(=O)c2ccc(F)cc2)cc1` (stereo not given), for which the Potency result was “inactive”.

On to `CC(CN1CCCCC1)OC(=O)c1ccc(Cl)cc1` (stereo not given), for which the Potency result was “inactive”.

As to `C=CCn1c(Br)nc2c1c(=O)n(C)c(=O)n2C`, the Potency result was “inactive”.

With `Cc1ccc(C(=O)N(C)CC(=O)Nc2cccc(C)c2C)o1`, the Potency result is “inactive”.

`CC(C)c1ccc(CCNC(=O)c2ccc([N+](=O)[O-])cc2)cc1`: the Potency result was “inactive”.

The record behind these values is PubChem BioAssay AID493170 (National Center for Advancing Translational Sciences (NCATS), 2011).
